In PubChem BioAssay (NCATS):
Active and inactive are the calls of the source. Calls follow the shape of the dose curve; as a rule, active = well fitted inhibition curve with a large enough effect; inconclusive = small, poorly fitted or top-dose-only effect; inactive = no such curve, though single readings can be large or run the other way.

Assay: qHTS assay for measurement of the activity of small molecule inhibitors on Zika virus induced Caspase-3 activity in human astrocytoma cells (AID 1224859)
Settings: SNB-19 ZIKV-induced caspase-3/7, luminescence, 6 h; series mostly up to 45.7 µM; activity change, negative = inhibition: at the top concentration
Text: National Center for Advancing Translational Sciences [NCATS]
Johns Hopkins University School of Medicine
Increase in the Caspase-3 activity indicates an activation of apoptosis cell death pathway caused by Zika virus infection in certain types of neuronal cells including human neural progenitor cells (hNPCs), astrocytes, and astrocytoma cell line (SNB-19). This cell-based caspase-3 activity assay measures the increased caspase-3 activity in the astrocytoma cell line (SNB-19) after a 6-hour Zika virus infection with a luminescence readout. A decrease in the luminescence signal in this assay by small molecule treatment indicates an inhibitory effect of that small molecule on the Zika virus induced caspase-3 activity that may correlate with its effect on reduction of Zika virus caused cell death.
The medium for SNB-19 cells is composed of RPMI 1640 (ATCC, Cat.# 30-2001), 10% fetal bovine serum (FBS) (GE healthcare Life Sciences, Cat.# SH30071.03), and 1% Pen/Strep (Gibco, Cat.# 15140-122). A Caspase-Glo 3/7 assay kit (catalog number G8092; Promega, Madison, WI) was used to detect caspase-3 activity induced by Zika virus infection in human cells. The reagent mixture was reconstituted as described in the protocol from the manufacturer. Polystyrene tissue culture treated and PDL coated white plates were obtained from Greiner Bio-One (Monroe, NC). Cells were seeded in 384- or 1536-well assay plates and cultured at 37 C with 5% CO2 for 16 to 20 hours. The typical cell seeding density in the 1536-well plate assay is 250 cells/well in 3ul medium for SNB-19 cells in tissue culture treated plates. Compounds were added to cells and incubated for one hour before addition of ZIKV solution to cells (2 FFU/cell). After incubation at 37 C with 5% CO2 for 6 hours, the reagent mixture of Caspase-Glo 3/7 assay kit was added to each well, followed by incubation at room temperature for 30 minutes. The luminescence intensity of the assay plates was measured using a ViewLux plate reader (PerkinElmer). Data were normalized by using the cell-containing wells without ZIKV as a negative control (0% induction of caspase 3/7 activity) and wells containing ZIKV infected cells (Caspase-3 activity induced) as a positive control (100% induction of caspase 3 activity). The percentage inhibitions of the increased Caspase-3 activity by small molecule inhibitors were then calculated.

SMILES | activity change, negative = inhibition | outcome
COc1ccc2cc1Oc1ccc(cc1)C[C@H]1c3c(cc4c(c3Oc3cc5c(cc3OC)CCN(C)[C@@H]5C2)OCO4)CCN1C | -2.98% (inactive) | –
NC(N)=NCCC[C@H](N)C(=O)O | – | inactive
O=C(O)CN1C(=O)c2cccc3cccc(c23)C1=O | -16.8% (inactive) | –
CSc1ccc2c(c1)N(CCC1CCCCN1C)c1ccccc1S2 (stereo not given) | – | inactive
[Cl][In]([Cl])[Cl] | -16.4% [at 92.8 µM] (inactive) | –
O=C1O[C@H](CO)[C@@H](O)[C@H](O)[C@H]1O | -12.4% (inactive) | –
CC[N+](CC)(CC)CCOc1ccc(/C=C/c2ccccc2)cc1 | 13.8% (inactive) | –
CN(N=O)C(=O)N[C@@H]1[C@@H](O)[C@H](O)[C@@H](CO)O[C@@H]1O | 1.64% (inactive) | –
Nc1ncnc2c1ncn2[C@@H]1O[C@H](CO)[C@@H](O)[C@H]1O | – | inactive
Nc1ccc(S(=O)(=O)Nc2ccccc2)cc1 | 10.6% (inactive) | –
CC(C)(C)c1onc(OCP(=O)(O)O)c1CC(N)C(=O)O (stereo not given) | – | inactive
CC1CC(OC(=O)C(O)c2ccccc2)CC(C)(C)N1C (stereo not given) | -9.36% (inactive) | –
COC(=O)[C@H]1[C@H]2C[C@@H]3c4[nH]c5cc(OC)ccc5c4CCN3C[C@H]2C[C@@H](OC(=O)COc2ccc(OC)cc2)[C@@H]1OC | 3.06% (inactive) | –
CC(=O)CCC(=O)O | -2.66% (inactive) | –
Nc1ccc(S(=O)(=O)NC(=O)c2ccccc2)cc1 | 4.9% (inactive) | –
CC1(C)S[C@@H]2[C@H](NC(=O)Cc3ccccc3)C(=O)N2[C@H]1C(=O)O (tested in a mixture with another compound) | 6.34% (inactive) | –
CC(=O)OCC(=O)[C@@]1(O)CC[C@H]2[C@@H]3CCC4=CC(=O)CC[C@]4(C)[C@H]3C(=O)C[C@@]21C | – | inactive
Cn1c(=O)c2c(ncn2CC2OCCO2)n(C)c1=O | 9.5% (inactive) | –
CC(=O)Oc1c(C)c(C)c2c(c1C)CC[C@@](C)(CCC[C@H](C)CCC[C@H](C)CCCC(C)C)O2 | 17.8% (inactive) | –
CN(C)CCCN1c2ccccc2CCc2ccccc21 | – | inactive

SMILES | activity change, negative = inhibition | outcome
CSc1ccc2c(c1)C(N1CCN(C)CC1)Cc1ccccc1S2 (stereo not given) | – | inactive
O=C(O)CC(O)C(=O)O (stereo not given) | 11% (inactive) | –
N[C@H](C(=O)O)c1ccc(O)cc1 | -7.51% [at 20.5 µM] (inactive) | –
CC1(C)OC(=O)NC1=O | 1.67% (inactive) | –
CC1=C(C/C=C(\C)CCC[C@H](C)CCC[C@H](C)CCCC(C)C)C(=O)c2ccccc2C1=O | 8.17% (inactive) | –
CC1(C)Oc2ccc(C#N)cc2[C@@H](N2CCCC2=O)[C@@H]1O | -3.85% (inactive) | –
COC(=O)C1=C(C)NC(C)=C(C(=O)OC)C1c1ccccc1[N+](=O)[O-] | – | inactive
CN(C)CCC=C1c2ccccc2CCc2ccccc21 | – | inactive
NCC(=O)CCC(=O)O | -2.4% (inactive) | –
OC[C@H]1O[C@@H](O[C@@H]2[C@@H](CO)O[C@](O)(CO)[C@H]2O)[C@H](O)[C@@H](O)[C@H]1O | 1.84% (inactive) | –
NC1[C@H]2CN(c3nc4c(cc3F)c(=O)c(C(=O)O)cn4-c3ccc(F)cc3F)C[C@@H]12 (stereo not given in full) | -6.64% (inactive) | –
CC1(C)[C@@H]2CC[C@@]1(C)C(=O)C2 | -7.05% (inactive) | –
COc1cc2[nH]c(=O)[nH]c(=O)c2cc1OC | 7.59% (inactive) | –
CN(C)CC[C@@H](c1ccc(Cl)cc1)c1ccccn1 | – | inactive
c1ccc2c(CC3=NCCN3)cccc2c1 | 3.68% (inactive) | –
O=C(Oc1ccccc1C(=O)O)c1ccccc1O | -5.81% (inactive) | –
CN1CCCCC1CCN1c2ccccc2Sc2ccc(S(C)=O)cc21 (stereo not given) | -2.49% (inactive) | –
OCC(O)CN1CCN(c2ccccc2)CC1 (stereo not given) | 1.1% (inactive) | –
COc1ccc2cc1Oc1cc3c(cc1OC)CC[N+](C)(C)[C@H]3Cc1ccc(cc1)Oc1c(OC)c(OC)cc3c1[C@@H](C2)[N+](C)(C)CC3 | -12.1% (inactive) | –
O=Cc1ccccc1C=O | -1.83% (inactive) | –
